In PubChem BioAssay (NCATS):
Results filed as inconclusive are left out. Calls of active or inactive are those of the source. Unless noted, the call rests on the fitted dose curve; in most records, active means well fitted curve in the direction sought with a large enough effect; inconclusive means small, poorly fitted or top-dose-only effect, or another doubt; inactive means no such curve, though single readings can be large; an effect the other way counts as inactive or inconclusive.

Tests used:
[1] = HPAF-II 24hr Apoptosis Induction qHTS against the NCATS CANVASS Library (AID 1347356)
Method in brief: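 HPAF-II cells (500/well) exposed to compounds in 11-point series for 24 h at 37 degrees C; caspase-3/7 activity read by Caspase-Glo luminescence after 15 min at room temperature. Doxorubicin titration as control.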

[2] = HEK293 18hr Apoptosis Induction qHTS against the NCATS CANVASS Library (AID 1347357)
Method in brief: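 Natural products applied to HEK293 for 18 hr; Caspase-Glo 3/7 readout.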

[3] = HEK293 24hr Apoptosis Induction qHTS against the NCATS CANVASS Library (AID 1347359)
Method in brief: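 Caspase-3/7 activation measured as luminescence from the DEVD-based Caspase-Glo reagent, 15 min at room temperature, following 24-hour compound treatment of HEK293 cells.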

[4] = system: NAD(P)H diaphorase (Clostridium kluyveri); test: Diaphorse counterscreen qHTS: Assay Interference Panel against the NCATS CANVASS Library (AID 1347362)
Method in brief: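 Counterscreen for coupling-enzyme interference: resorufin fluorescence from resazurin/NADH turnover, read after 5 min at room temperature. Compounds were tested over an 11-point series after 15 min dark preincubation with diaphorase in PBS-Tween.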

[5] = target: Luciferin 4-monooxygenase (Photinus pyralis) (UniProt P08659); test: Firefly luciferase counterscreen qHTS: Assay Interference Panel against the NCATS CANVASS Library (AID 1347363)
Sequence of Luciferin 4-monooxygenase (Photinus pyralis) (P08659 whole entry, looked up): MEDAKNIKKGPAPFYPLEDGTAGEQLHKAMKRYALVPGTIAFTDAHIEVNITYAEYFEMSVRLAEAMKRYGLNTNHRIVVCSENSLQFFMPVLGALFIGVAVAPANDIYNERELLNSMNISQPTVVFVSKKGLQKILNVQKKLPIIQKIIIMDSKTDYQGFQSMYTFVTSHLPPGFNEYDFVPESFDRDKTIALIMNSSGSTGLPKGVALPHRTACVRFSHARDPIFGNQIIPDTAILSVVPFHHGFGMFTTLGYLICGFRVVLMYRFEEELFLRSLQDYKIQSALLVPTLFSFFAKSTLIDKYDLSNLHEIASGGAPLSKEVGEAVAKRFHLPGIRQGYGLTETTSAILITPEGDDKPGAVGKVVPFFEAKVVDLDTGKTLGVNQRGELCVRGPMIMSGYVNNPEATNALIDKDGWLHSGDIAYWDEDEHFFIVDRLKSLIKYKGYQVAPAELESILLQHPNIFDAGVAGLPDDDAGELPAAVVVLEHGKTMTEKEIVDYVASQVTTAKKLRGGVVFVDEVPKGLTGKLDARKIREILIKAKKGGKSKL
Method in brief: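 Luminescence inhibition readout: compounds (11-point qHTS) sat 15 min at room temperature with substrate mix (0.013 mM luciferin and ATP), then firefly luciferase was added and signal read 5 min later.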

[6] = KB-3-1 Cancer Cell Toxicity qHTS against the NCATS CANVASS Library (AID 1347366)
Method in brief: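 Cytotoxicity toward KB-3-1 cells (500/well, DMEM + 10% FBS) was scored by CellTiter-Glo luminescence following 72 hr exposure at 37C, with bortezomib titrated as control.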

[7] = MCF7 Cancer Cell Toxicity qHTS against the NCATS CANVASS Library (AID 1347369)
Method in brief: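 This 72 hr qHTS scored MCF7 viability by CellTiterGlo luminescence, with 500 cells/well; bortezomib titration ran as control.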

[8] = qHTS for ATAD5 Antagonist screened against the NCATS CANVASS Library (AID 1347370)
Method in brief: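 HEK293T cells with stably integrated ATAD5-luciferase reporter, 2000/well, 5 h attachment; compounds plus 10 µM 5-fluorouridine, 16 h at 37 °C. Luciferase luminescence read, with CellTiter-Fluor viability read first.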

[9] = J3T Cancer Cell Toxicity qHTS against the NCATS CANVASS Library (AID 1347371)
Method in brief: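 J3T dog glioma cells, 500 per well, treated 72 h at 37C with compounds (11-point qHTS); viability from ATP content by CellTiterGlo luminescence; bortezomib titration as control.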

[10] = target: Nuclear receptor subfamily 1 group I member 3 (Homo sapiens) (UniProt Q14994); test: qHTS for Constitutive Androstane Receptor (CAR) Antagonist screened against the NCATS CANVASS Library (AID 1347372)
Sequence of Nuclear receptor subfamily 1 group I member 3 (Homo sapiens) (Q14994 whole entry, looked up): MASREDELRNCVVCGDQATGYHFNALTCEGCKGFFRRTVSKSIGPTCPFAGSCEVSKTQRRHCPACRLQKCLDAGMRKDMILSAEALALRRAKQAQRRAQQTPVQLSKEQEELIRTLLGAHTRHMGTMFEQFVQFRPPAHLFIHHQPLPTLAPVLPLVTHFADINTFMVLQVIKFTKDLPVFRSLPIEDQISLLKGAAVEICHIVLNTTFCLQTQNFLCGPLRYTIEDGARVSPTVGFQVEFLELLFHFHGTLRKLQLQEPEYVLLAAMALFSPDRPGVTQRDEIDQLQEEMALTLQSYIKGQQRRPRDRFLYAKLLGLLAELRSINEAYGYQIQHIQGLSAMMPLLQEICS
Method in brief: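 HepG2-CYP2B6-hCAR double-stable cells plated, 4hr attach; cpd pin-transferred; CITCO 50 nM final; 24hr 37C/5% CO2; CellTiter-Fluor 1hr (fluorescence), then ONE-Glo luminescence.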

[11] = target: Nuclear receptor subfamily 1 group I member 3 (Homo sapiens) (UniProt Q14994); test: qHTS for Constitutive Androstane Receptor (CAR) Agonist screened against the NCATS CANVASS Library (AID 1347373)
Method in brief: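 HepG2 cells stably carrying hCAR and a CYP2B6-2.2kb luciferase reporter, treated 24hr at 37C with compounds plus 1.5uM PK11195; activation by ONE-Glo luminescence, viability by CellTiter-Fluor.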

[12] = qHTS for Hypoxia signaling pathway (HIF-1) antagonists against the NCATS CANVASS Library (AID 1347374)
Method in brief: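 HRE-bla ME-180 cells in medium with 0.5% dialyzed FBS received compounds (11-point series) plus CoCl2 (60 uM addition stock) for 17 hrs at 37C. Beta-lactamase activity read with CCF4 (405 nm ex, 460/530 nm em); CellTiter-Glo viability measured in same wells.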

[13] = Inflammasome Signaling qHTS Counterscreen: IL-1-beta AlphaLISA counterscreen against the NCATS CANVASS Library (AID 1347381)
Method in brief: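 Cell-free interference check: compounds added to medium spiked with 4 pg purified IL-1β. Anti-IL-1β acceptor beads (6 ug/mL) with 0.6 nM biotinylated antibody added for 1 h at RT, then streptavidin donor beads (24 ug/mL) for 30 min in the dark. AlphaLISA read at 680/615 nm.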

[14] = Cytotoxicity qHTS for assessment of Hepg2 cells membrane integrity screened against the NCATS CANVASS Library (AID 1347387)
Method in brief: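 HepG2 cells (2000/well) attached overnight, then exposed 5 hr at 37C to compounds in an 11-point series (0.59 nM - 46 uM final). LDH release from damaged membranes read fluorometrically (CytoTox-ONE; 560/590 nm) after 10 min at room temperature.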

[15] = qHTS for Activators of p53 Stress Response Pathway screened against the NCATS CANVASS Library (AID 1347388)
Method in brief: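 Beta-lactamase reporter driven by p53 response elements in HCT-116 cells, read as the 460 nm/530 nm emission ratio after CCF4 loading, following 16 h of exposure to an 11-point series. Cell viability was measured in the same wells by CellTiter-Glo luminescence.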

[16] = qHTS assay for small molecule disruptors of mitochondrial membrane potential screened against the NCATS CANVASS Library (AID 1347389)
Method in brief: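 HepG2 cells (2,000/well) plated overnight, then exposed to compounds in 11-point qHTS series for 1 h at 37C before 30 min Mito-MPS dye; depolarization read as fall in red aggregate (590 nm) to green monomer (535 nm) fluorescence.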

[17] = qHTS for activators of dead-cell proteases activity screened against the NCATS CANVASS Library (AID 1347392)
Method in brief: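 Compounds are pin-transferred onto attached HepG2 cells, giving 11 final concentrations. After 5 h at 37C, AAF-aminoluciferin reagent is added and luminescence is recorded at room temperature.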

[18] = qHTS for inhibitors of ER calcium dysfunction: SERCaMP assay screened against the NCATS CANVASS Library (AID 1347393)
Method in brief: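 Thapsigargin-induced ER calcium depletion drives GLuc-SERCaMP secretion from SH-SY5Y cells; compounds given 16 h beforehand were scored by lowered coelenterazine luminescence after 4 h challenge.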

[19] = Vero-766 cells viability qHTS against the NCATS CANVASS Library: Counterscreen for Zika virus inhibition assay (AID 1347394)
Method in brief: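 Counterscreen for toxicity: Vero 766 cells exposed 72 h to an 11-point compound series, viability by CellTiter-Glo.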

[20] = qHTS for inhibitors of Wild type Zika virus screened against the NCATS CANVASS Library (AID 1347396)
Method in brief: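 Protection against wild-type Zika cytopathic effect is measured in African green monkey Vero 766 cells exposed to an 11-point compound series. Surviving cells are quantified by CellTiter Glo luminescence after 72 h.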

[21] = qHTS for inhibitors of Rabies Virus screened against the NCATS CANVASS Library (AID 1347402; calls by dose curve)
[22] = Primary qHTS for small molecule stabilizers of the endoplasmic reticulum resident proteome: Secreted ER Calcium Modulated Protein (SERCaMP) assay (AID 1508630)
Method in brief: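 GLuc-SERCaMP-expressing SH-SY5Y cells, pretreated 16 h with compound, are challenged with thapsigargin to empty ER calcium stores; after 4 h, coelenterazine is added directly to the medium and luminescence is imaged.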

COc1ccc2c3c([nH]c2c1)C(C)=NCC3
outcome [1]: inactive
Potency [2]: inactive
Potency [3]: inactive
outcome [4]: inactive
outcome [5]: inactive
Potency [6]: inactive
Potency [7]: inactive
Potency [8]: 16.6 µM (active)
Potency [9]: inactive
Potency [10]: inactive
outcome [11]: inactive
Potency [12]: inactive
outcome [13]: inactive
outcome [14]: inactive
Potency [15]: 18.6 µM (active)
Potency [16]: inactive
Potency [17]: inactive
Potency [18]: 27.2 µM (active)
Potency [19]: inactive
Potency [20]: inactive
outcome [21]: inactive
Potency [22]: inactive
